Laboratory results: paper PMC7819943, “Rice protein-binding microarrays: a tool to detect cis-acting elements near promoter regions in rice”
The full ranking holds about 68,000 sequences; the median of “fluorescence intensity (a.u.)” is about 9,100, and the highest 2% start at about 16,000. The entries come from a sample that favours the highest values as a whole.

Target: OsWRKY34 (Oryza sativa, UniProt Q0JBA9 1-250)
Experiment: protein-binding microarray (RPBM); PBS, 2% BSA, 51.3 ng/ul salmon testes DNA, 50 uM zinc acetate, 200 nM TF, 25 C, 1 h; high values mean tight binding
Conditions: protein: recombinant; tags: N-terminal polyhistidine and DsRed monomer fusion (pET32a); label: CyDye5-dUTP incorporated in the synthesized complementary strand; 3' TTTTT single-stranded linker to array surface; dsDNA, one strand shown
In short: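 Using Ni–NTA, transcription factors fused N-terminally to polyhistidine and DsRed were purified after expression in E. coli BL21-CodonPlus. These were incubated at 200 nM with a blocked, double-stranded custom Agilent array for 1 h at 25 °C in a buffer containing 50 µM zinc acetate, and the array was washed. The binding signal is per-feature fluorescence intensity (arbitrary units) on an Axon 4000B scanner.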

Sequence of OsWRKY34 (Q0JBA9 entry or part of it): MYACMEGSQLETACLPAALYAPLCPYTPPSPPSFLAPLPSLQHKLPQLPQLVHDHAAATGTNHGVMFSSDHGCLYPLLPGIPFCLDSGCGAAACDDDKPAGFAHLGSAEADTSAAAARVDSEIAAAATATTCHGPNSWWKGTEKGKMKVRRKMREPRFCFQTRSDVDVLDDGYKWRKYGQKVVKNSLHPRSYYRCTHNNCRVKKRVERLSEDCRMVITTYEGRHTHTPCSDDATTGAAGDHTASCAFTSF

Row | Sequence | binding signal
1 | ACTTATTTTAGTTTGACTTGATTTTTCATCAAATGTTTTTCGGAGTCACCTAGTGCAG | 10400 fluorescence intensity (a.u.)
2 | CAGCCACCTCTCCATCTTCTGTCCGTTCACCTCTCCGTAACGGAGTCACCTAGTGCAG | 12600 fluorescence intensity (a.u.)
3 | GGCGAGTGGCGGATTTGTTTTTGGTTTGTTTTTGAGTTTGCGGAGTCACCTAGTGCAG | 9060 fluorescence intensity (a.u.)
4 | ATGCGGCGGTGGCGGGAGGGAGGGACAGGGTTGGTGAAGTCGGAGTCACCTAGTGCAG | 17400 fluorescence intensity (a.u.)
5 | AAGGTGGGGTCATCATAAATATTTTTTAAGTGAAAATTTTCGGAGTCACCTAGTGCAG | 9840 fluorescence intensity (a.u.)
6 | GTTTGACACCGTTGACTTTTTTAAATATGTTTGACCGTTTCGGAGTCACCTAGTGCAG | 25000 fluorescence intensity (a.u.)
7 | AACATCTGCCTGCTCACTAAAATGATCTACCGGCTTTTTTCGGAGTCACCTAGTGCAG | 8620 fluorescence intensity (a.u.)
8 | AGCCAACCACACACAATGAACCATACCACAGTTACCACAGCGGAGTCACCTAGTGCAG | 10100 fluorescence intensity (a.u.)
9 | TTGAATTTTCAGTTTTCTTGTGCGTGTTTCCTTGTCATTTCGGAGTCACCTAGTGCAG | 9140 fluorescence intensity (a.u.)
10 | GTTTCCTGGTGGTCCAATATAATACCTAGATAAGGTGTATCGGAGTCACCTAGTGCAG | 8510 fluorescence intensity (a.u.)
11 | GACATTACGGGCCCACAAGTACGCGTCCCCACCAGCCATACGGAGTCACCTAGTGCAG | 8490 fluorescence intensity (a.u.)
12 | TGTTTGACGCCGTTGACTTTTTAACACATGTTTGACCGTTCGGAGTCACCTAGTGCAG | 41700 fluorescence intensity (a.u.)
13 | GCTTGTTGTGGGCTGTGGACTGGGTGTGTGTGTGTGCTTTCGGAGTCACCTAGTGCAG | 9420 fluorescence intensity (a.u.)
14 | CCACTCTCCGGCGCACCTATTTTCCATTTATATATATATGCGGAGTCACCTAGTGCAG | 9670 fluorescence intensity (a.u.)
15 | GTGGGGTTGGGTTACGTGGTGGAGCTGAGCCCGGCGGCGCCGGAGTCACCTAGTGCAG | 11600 fluorescence intensity (a.u.)
16 | GCTAATAAGTGCTTACATTGTTTTGGATGATCACCAGCAACGGAGTCACCTAGTGCAG | 8080 fluorescence intensity (a.u.)
17 | CAGGCATGTCCAGTATAGGTGTTATTATATTTTATTATTACGGAGTCACCTAGTGCAG | 8910 fluorescence intensity (a.u.)
18 | TCATTCCGATTTGGTGGGGTTTGAGTTTGATTGATTCTTTCGGAGTCACCTAGTGCAG | 19300 fluorescence intensity (a.u.)
19 | TTTTTACACGCGTTTTTTTTACATTGTCGTTTTTTTTTTGCGGAGTCACCTAGTGCAG | 13500 fluorescence intensity (a.u.)
20 | TTGGATTGGGCTGCGGACCTGCGGTGGAGGGATTCAGGGTCGGAGTCACCTAGTGCAG | 8240 fluorescence intensity (a.u.)
21 | TACTGGTTCTACTTGATCTTATTTATCTTTTTATTCTATTCGGAGTCACCTAGTGCAG | 10100 fluorescence intensity (a.u.)
22 | GAGGTGGGTGTGGAACTGTGGATGCGGGTCGGGGAGATCGCGGAGTCACCTAGTGCAG | 16900 fluorescence intensity (a.u.)

Row | Sequence | binding signal
23 | GGTGACCATTCCTAGTTTCCTACCCCTCATGTTTTTCTTTCGGAGTCACCTAGTGCAG | 17000 fluorescence intensity (a.u.)
24 | ACGGTGGCGTTGTGCCCTGTGATGGTGTCCGCGTTGTGTCCGGAGTCACCTAGTGCAG | 8990 fluorescence intensity (a.u.)
25 | CGGTAGTGCGTTAGGTCTTCTCCAAGTCTCTTGGCTTTTACGGAGTCACCTAGTGCAG | 11100 fluorescence intensity (a.u.)
26 | TTTTGCTACTCCTTCGTTCTCAGTATCCAAATTTAAATTTCGGAGTCACCTAGTGCAG | 9900 fluorescence intensity (a.u.)
27 | TGTAGCTTACTGCTTTGGTTTGGGCTGGTTGTGGATTGGACGGAGTCACCTAGTGCAG | 11900 fluorescence intensity (a.u.)
28 | GATTTGGTGGGTTATAATTTTATAGTAAGAGGGGATTTTACGGAGTCACCTAGTGCAG | 16100 fluorescence intensity (a.u.)
29 | GCTGGGTTTGTGGGTTTTCTCATAAGTTTAATCTCTATATCGGAGTCACCTAGTGCAG | 17400 fluorescence intensity (a.u.)
30 | CATATATTGGTGTTGTGTGTGGGTGGGTGGGGCGGTGCTTCGGAGTCACCTAGTGCAG | 30900 fluorescence intensity (a.u.)
31 | AAGTTTAGGGTGAGCAATGTCTGGTTTTCGGGTTCAGGGGCGGAGTCACCTAGTGCAG | 13300 fluorescence intensity (a.u.)
32 | TGTTCTCTCCTGCCTCCACACTTTCTGGCACGGTACAAAACGGAGTCACCTAGTGCAG | 8370 fluorescence intensity (a.u.)
33 | GGTGGTTCTGTGAGCCCGCGGGGTTGGGGTTGGGGCCTGGCGGAGTCACCTAGTGCAG | 12900 fluorescence intensity (a.u.)
34 | TTTGCTCCACACCACACAACACACATTGTACGGCGTTGCTCGGAGTCACCTAGTGCAG | 8210 fluorescence intensity (a.u.)
35 | CGTGGAGAGGATTTGAGTGCCTTTTTTGGAGTTTGAGGGGCGGAGTCACCTAGTGCAG | 9570 fluorescence intensity (a.u.)
36 | CCTTGTCTGTACTCTCTCTACTTTCCACCTCTATCCGCCTCGGAGTCACCTAGTGCAG | 9420 fluorescence intensity (a.u.)
37 | TTTTTTTCAATTCGTTTTTTTTTCATTTTTCATCGTCTTTCGGAGTCACCTAGTGCAG | 8400 fluorescence intensity (a.u.)
38 | ATCGAATGGTTGGTTCGGTTTGGTTTTGATTGATCGATATCGGAGTCACCTAGTGCAG | 22300 fluorescence intensity (a.u.)
39 | TGGCTTATCTCGTTTTGTATATCATCTTCTTAATCTTTTTCGGAGTCACCTAGTGCAG | 10500 fluorescence intensity (a.u.)
40 | ATGTTGTTTGTTATGATGCTGTTCTTTTGTTGTTGTTTACCGGAGTCACCTAGTGCAG | 11700 fluorescence intensity (a.u.)
41 | TGATGCCGTTGACTTTTTCTCATATGTTTGACCATTCGTCCGGAGTCACCTAGTGCAG | 44800 fluorescence intensity (a.u.)
42 | GTTAACTTTTTAGAACATGTTTGACCGTTCGTCTTATTCACGGAGTCACCTAGTGCAG | 8930 fluorescence intensity (a.u.)
43 | TTCACACACGAGTAATTGCAGCCTTGCTTTCTCGAAAAAACGGAGTCACCTAGTGCAG | 17100 fluorescence intensity (a.u.)
44 | TTTTGCAAAGCATTCCTCGCGCTTTCAGCTAATTACGCATCGGAGTCACCTAGTGCAG | 8500 fluorescence intensity (a.u.)
